The source of these data is PubChem BioAssay AID893 (National Center for Advancing Translational Sciences (NCATS), 2007).

The whole screen tested about 75,000 compounds, of which about 5,700 (7.6%) were called active. Another 7% or so got no clear call; they are omitted. Only a selection was taken, and actives are over-represented in it overall. Values without a mark were called inactive. The call rests on the fitted dose curve; in most records, active means well fitted inhibition curve with a large enough effect; inconclusive means small, poorly fitted or top-dose-only effect; inactive means no such curve, though single readings can be large or run the other way.
On the % scale 0 is the no-effect control and ±100 the full control effect; potency means the concentration at half of the fitted maximal effect.

The assay concerns the target 3-hydroxyacyl-CoA dehydrogenase type-2 (Homo sapiens) (UniProt Q99714). Nature of the assay: qHTS Assay for Inhibitors of HSD17B4, hydroxysteroid (17-beta) dehydrogenase 4. Further: nearly all actives have a fitted effect of over 70% in size. The following applies: recombinant HSD17B10, NADH fluorescence kinetic; series mostly up to 57.1 µM; activity change, negative = inhibition: at the top concentration. From the text: Assay Overview: NIH Molecular Libraries Screening Centers Network [MLSCN] NIH Chemical Genomics Center [NCGC] Structural Genomics Consortium [SGC] Grant number: None HADH2: Hydroxyacyl-Coenzyme A dehydrogenase, type II, was supplied by researchers at the Structural Genomics Consortium, Oxford University lab (PI Udo Oppermann). The mitochondrial enzyme 17-hydroxysteroid dehydrogenase type 10 (HSD17-10) previously classified as type II hydroxyacyl-CoA dehydrogenase (HADH2) catalyzes the NAD+ dependent oxidation of a variety of substrates including acyl-CoAs, androgens and neurosteroids as well as bile acids(Shafqat N, Marschall HU, Filling C, et al. Biochemical Journal. 2003;376(Pt 1):49-60). […] The enzyme was produced by E.coli fermentation as His-tagged recombinant for the purpose of X-ray structure determination, and had been mass-spectrometry characterized. Inhibition of HADH2 activity was screened by utilizing beta-hydroxybutyryl coenzyme A as an electron donor and NAD+ as an electron acceptor/cofactor. An increase in the fluorescence intensity due to conversion of NAD+ to NADH was used to measure the enzyme activity.
Assay Protocol: Buffer: 100 mM Tris-HCl pH 9.0, containing 0.01 % Tween-20. Reagents/Controls: Buffer in columns 3 and 4 as negative control (no enzyme). Substrate/cofactor solution: 1 mM NAD+ and 90 uM beta-hydroxybutyryl coenzyme A (Sigma-Aldrich, St. Louis, MO) final concentrations dispensed throughout the plate. Enzyme: 20 nM HADH2 final concentration in columns 1, 2, 5-48. Column 1 is neutral (100% activity). Column 2 contained titration of apomorphine (Sigma-Aldrich, A 4393, PubChem CID 2215, top concentration 500 uM, then 1:2 dilution in duplicate) Assay Steps: Three uL of enzyme were dispensed to 1536-well Greiner black solid bottom plates. Compounds and controls (23 nL) were transferred via Kalypsys PinTool. The plates were incubated for 15 min at room temperature, and then 1 uL of substrate/cofactor solution was added to start the reaction. The plates were immediately transferred to and read every 30 seconds for 4 min on ViewLux High-throughput CCD imager (Perkin-Elmer) using 360 nm excitation and 450 nm emission fluorescence protocol. The fluorescence intensity difference between the last and the first time points was used to compute reaction progress.
(Quantitative high-throughput screening tests each substance at several concentrations.)
With `O=c1cc(Cn2nnc(-c3ccc(Cl)cc3)n2)nc2sccn12`, the “activity change, negative = inhibition” value was -10.6%.

In the case of `Cc1cnc(CNc2nc(-c3cccnc3)nc3ccccc23)cn1`, the “activity change, negative = inhibition” value was -7.76%.

Turning to `CC(=O)OCC(COC(C)=O)OC(C)=O`, the “activity change, negative = inhibition” value was 3.21%.

With `COc1ccccc1CNc1ccnc(-c2c(C)noc2C)n1`, the “activity change, negative = inhibition” value is -9.74%.

Regarding `Cc1ccc2c(c1)c1ncnc(N3CCc4ccccc4C3)c1n2C`, the Potency was 31.6 µM (active).

As to `O=C(O)CCC(=O)NCc1ccc2[nH]c3c(c2c1)CCCC3`, the “activity change, negative = inhibition” value was -16.9%.

Consider `O=C(Nc1ccc(-c2nnc(-c3ccccc3)o2)cc1)C1CCCO1` (stereo not given), for which the Potency is 20 µM (active).

Turning to `COC(=O)[C@@H]1C[C@H]2CC[C@H](O)C[C@H]2N1Cc1ccc(N2CCN(C)CC2)cc1`, the “activity change, negative = inhibition” value is 3.6%.

In the case of `CSc1cccc(NC(=O)CSc2ccccc2)c1`, the “activity change, negative = inhibition” value is -27.3%.

With `c1nnc2c3c4c(sc3ncn12)CCC4`, the “activity change, negative = inhibition” value is 4%.

With `COc1ccc2[nH]c(=O)c(CN(CC3CCCO3)C(=O)Nc3ccccc3)cc2c1` (stereo not given), the Potency was 25.1 µM (active).

As to `O=C(CSc1nnc2ccccn12)c1ccccc1`, the “activity change, negative = inhibition” value was -4.02%.

For `COC(=O)N1CCC2(CCCN(c3ccncc3)C2)CC1`, the “activity change, negative = inhibition” value was 1.52%.

On to `NS(=O)(=O)c1ccc(CCNC(=O)Nc2ccc(Cl)cc2)cc1`, for which the “activity change, negative = inhibition” value was -7.81%.

With `Cc1cc2nc(-c3ccc(NC(=O)c4cccnc4)cc3)oc2cc1C`, the “activity change, negative = inhibition” value was 435%.

In the case of `Cc1ccc(S(=O)(=O)N2CCC(C(=O)OCC(=O)N3CC(=O)Nc4ccccc43)CC2)cc1`, the “activity change, negative = inhibition” value was 9.91%.

As to `Fc1cccc(/C=N\N=C/c2cccc(F)c2)c1`, the “activity change, negative = inhibition” value was -3.93%.

For the molecule `CCN(CC)c1ccc2oc(=O)c(C)nc2c1`, the “activity change, negative = inhibition” value was -25.8%.

`O=C(c1cccc(S(=O)(=O)N2CCOCC2)c1)N1CCOCC1`: the “activity change, negative = inhibition” value was 1.57%.

As for `CN(C)CCCn1c(N)c(C#N)c2nc(C#N)c(C#N)nc21`, the Potency was 25.1 µM (active).

Consider `COc1ccc(-c2ccnc(SCC(=O)N3CCOCC3)n2)cc1`, for which the Potency is 25.1 µM (active).

With `Cc1ccccc1CSc1nnc(-c2ccccn2)n1N`, the “activity change, negative = inhibition” value is 4.98%.

On to `Cc1ccc(C)n1C(Cc1ccccc1)C(=O)O` (stereo not given), for which the Potency is 10 µM (active).

Consider `CC/C(=N\O)C(C)(C)/[N+]([O-])=C/c1ccc(Br)cc1`, for which the “activity change, negative = inhibition” value was 15.6%.

For `COc1ccc(N2CCN(C(c3cc4ccc(C)cc4[nH]c3=O)c3nnnn3C3CCCC3)CC2)cc1` (stereo not given), the “activity change, negative = inhibition” value is -0.718%.

On to `O=C(NC1CCN(Cc2ccccc2)CC1)c1ccccc1F`, for which the “activity change, negative = inhibition” value was 12.8%.

Consider `O=C(NC1CCCC1)c1ccc(Br)s1`, for which the “activity change, negative = inhibition” value was 0.0814%.

Take `COc1ccc(C)cc1-n1nnnc1SCC(=O)c1cc(C)n(Cc2ccco2)c1C`: the “activity change, negative = inhibition” value was -5.37%.

In the case of `COc1ccc(Cl)cc1S(=O)(=O)N1CCN(CC(=O)C(C)(C)C)CC1`, the “activity change, negative = inhibition” value was 5.3%.

With `O=c1c2cc3c(=O)n(CC4CCCO4)c(=O)c3cc2c(=O)n1CC1CCCO1` (stereo not given), the “activity change, negative = inhibition” value was -21.7%.

Take `O=C(c1cccc(C(=O)N2CCc3ccccc32)n1)N1CCc2ccccc21`: the “activity change, negative = inhibition” value was 0.85%.

In the case of `CCOc1cc2[nH]c(=S)n(CCCN3CCCC3=O)c(=O)c2cc1OCC`, the “activity change, negative = inhibition” value is -20.1%.

Turning to `O=c1[nH]nc(Cc2ccccn2)c2ccccc12`, the “activity change, negative = inhibition” value is 4.64%.

With `Oc1ccc(O)c2c(O)cccc12`, the Potency was 12.6 µM (active).

For the molecule `Cc1nc2cc(S(=O)(=O)C(F)(F)F)ccc2s1`, the “activity change, negative = inhibition” value is -3.67%.

Turning to `NC(=NC(=O)c1ccccc1)C1=C(O)CCC1=O`, the “activity change, negative = inhibition” value was 2.94%.

As to `O=C(NCc1ccccn1)Nc1ccc(F)cc1`, the “activity change, negative = inhibition” value is 7.82%.

`COC(=O)[C@@]1(Cc2ccc(OC)cc2)[C@H]2c3cc(C(=O)N4CCCC4)n(Cc4ccc(C(F)(F)F)nc4)c3C[C@H]2CN1C(=O)c1ccccc1`: the “activity change, negative = inhibition” value is 5.51%.

Regarding `CCCCOCCCNC(=O)c1ccccc1OCC`, the “activity change, negative = inhibition” value is 1.37%.

Consider `CC(C)(O/N=C(\C(=O)N[C@@H]1C(=O)N2C(C(=O)[O-])=C(C[n+]3ccccc3)CS[C@@H]12)c1csc(N)n1)C(=O)O`, for which the activity change, negative = inhibition was -25.6% [at 25.6 µM].

For `Cn1c(COc2ccc(Cl)cc2)nc2ccccc2c1=O`, the “activity change, negative = inhibition” value is -28.2%.

For the molecule `COCC(=O)N1CCC2(CCCN(c3ccccc3)C2)CC1`, the “activity change, negative = inhibition” value is 0.0239%.

Turning to `Cc1ccnc(N2CCCC(C(=O)Nc3cc(F)ccc3C)C2)n1` (stereo not given), the Potency is 25.1 µM (active).

On to `CSc1nnc2c(n1)OC(c1cn(C)c3ccccc13)N(C(C)=O)c1ccccc1-2` (stereo not given), for which the “activity change, negative = inhibition” value is 0.0624%.

Consider `Cc1ccc(CNC(=O)C2CCCN(S(C)(=O)=O)C2)cc1` (stereo not given), for which the Potency entry is “inactive”.

Take `CC(=O)c1c(C)n(-c2ccc(N(C)C)cc2)c2ccc(OCC(N)=O)cc12`: the “activity change, negative = inhibition” value was -11.9%.

As to `Oc1ccc2c(c1)OCC1c3cc4c(cc3OC21)OCO4` (stereo not given), the “activity change, negative = inhibition” value was -0.88%.

For `CCCCNc1nc(C)nc2c1nc(-c1ccccc1)n2CCCCN(CC)CC`, the Potency is 25.1 µM (active).

Take `O=C(Cn1nnc(-c2ccccc2)n1)NCc1ccc2c(c1)OCO2`: the “activity change, negative = inhibition” value is -1.68%.

As to `O=C(Nc1ncc2c(n1)CC(c1ccco1)CC2=O)c1ccc(Cl)cc1` (stereo not given), the “activity change, negative = inhibition” value was -13.7%.

For the molecule `N=c1c2c3c(sc2ncn1CCCN1CCOCC1)CCCCC3`, the “activity change, negative = inhibition” value was 5.59%.

For `CCCc1nc2c(C)cc(-c3nc4ccccc4n3C)cc2n1Cc1ccc(-c2ccccc2C(=O)O)cc1`, the Potency was 31.6 µM (active).

With `CSc1ccc(-c2c(C#N)c(N)nc3c2c(C)nn3-c2ccccc2)cc1`, the Potency was 31.6 µM (active).

Turning to `COc1ccccc1-n1c(CNC(=O)c2ccccc2)nnc1SCC(=O)Nc1nnc(C)s1`, the “activity change, negative = inhibition” value is -0.833%.

For the molecule `Cc1cc(C)c2cc(CN(Cc3cccs3)Cc3nnnn3CC3CCCO3)c(=O)[nH]c2c1` (stereo not given), the “activity change, negative = inhibition” value is -5.81%.
